High-throughput results deposited in PubChem by National Center for Advancing Translational Sciences (NCATS).
HepG2 tox: qHTS for Inhibitors of TGF-b: Cytotox Counterscreen; 410,000 compounds, 0.76% hits; AID 588856, 2011; HepG2 CAGA-GFP viability, ATP luminescence, 18 h; Potency, µM (series often up to 46.1 µM), for the others: top-dose activity change, negative = cytotoxicity, usual class: cytotoxic
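HepG2 CAGA-GFP cells (1000/well, DMEM with 1% FBS) received compound, then TGF-beta at 500 pg/mL final, and were incubated 18 hours at 37 degrees C. Viability was read by CellTiter-Glo luminescence. Media-only wells were set as complete cell-killing and DMSO as no toxicity.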
TGFb inhibitor: qHTS for Inhibitors of TGF-b; HepG2 CAGA-GFP TGF-b/SMAD3 reporter, GFP fluorescence, 18 h; TGF-beta stimulated, 500 pg/mL final; Potency, µM (highest dose often 46.1 µM), for inactives: at the top dose activity, negative = inhibition, hits mostly inhibitors; 410,000 compounds, 1.2% hits; AID 588855, 2011; further: on the % scale 0 is the no-effect control and ±100 the full control effect; nearly all actives have a fitted effect of over 65% in size
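HEPG2 CAGA-GFP cells (1000/well, DMEM with 1% FBS) were pre-incubated 2 h at 37 degrees C, given compound by pin tool, then stimulated with TGF-beta at 500 pg/mL final for 18 h before per-cell GFP fluorescence imaging.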
HT1080 IDH1KD tx: qHTS for induction of synthetic lethality in tumor cells producing 2HG: qHTS for the HT-1080-IDH1KD cell line. HT-1080 IDH1 knockdown viability, ATP luminescence, 48 h. Potency, µM (doses to about 46.1 µM), for inactives: at the top dose activity, negative = toxicity, hits mostly cytotoxic. 360,000 compounds, 2% hits. AID 686971, 2013;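 further: 0% = DMSO wells and -100% = cell-free medium wells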
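Assay cells: HT-1080 with IDH1 knockdown, 750 per well, RPMI/5% FBS. Exposure: 48 h at 37 °C following 2 h pre-incubation. Read: CellTiter-Glo luminescence; fitted concentration-response, curve class assigned.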
HT1080-NT tox: qHTS for induction of synthetic lethality in tumor cells producing 2HG: qHTS for the HT-1080-NT fibrosarcoma cell line; HT-1080-NT fibrosarcoma viability, CellTiter-Glo ATP luminescence, 48 h; Potency, µM (series often up to 46.1 µM), without a hit: top-dose activity, negative = less viability, hits mostly cytotoxic; 360,000 compounds, 1.6% hits; AID 686970, 2013;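 further: NT is the 2HG producing partner of a matched IDH1 knockdown line; 0% = DMSO-treated cells and -100% = media-only wells without cells; nearly all actives have a fitted effect of over 55% in size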
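Viability by CellTiter-Glo luminescence after 48 h compound exposure at 37C of HT-1080-NT cells (750/well, RPMI, 5% FBS). % activity scaled between DMSO wells and medium-only wells, then curve-fitted and categorized by curve class.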
TDP1 cell noCPT: qHTS for Inhibitors of human tyrosyl-DNA phosphodiesterase 1 (TDP1): qHTS in cells in absence of CPT. Potency, µM (top dose mostly 46.2 µM), for inactives: at the highest dose activity change, negative = growth inhibition, hits mostly inhibitors. DT40 Tdp1-/- hTDP1 cells, no CPT, ATP luminescence, 48 h. 420,000 compounds, 15% hits; further: on the % scale 0 is the no-effect control and ±100 the full control effect; nearly all actives have a fitted effect of over 55% in size
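No-CPT arm: Tdp1-/-;hTDP1 DT40 cells (400/well) plus compounds, incubated ≥48 hr at 37 °C. Readout CellTiter-Glo luminescence.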
TDP1 cell CPT: qHTS for Inhibitors of human tyrosyl-DNA phosphodiesterase 1 (TDP1): qHTS in cells in presence of CPT; AID 686979, 2013; chicken DT40 Tdp1-/-;hTDP1 cells + 20 nM CPT, ATP luminescence, 48 h; Potency, µM (highest dose often 46.2 µM), for the others: at the highest dose activity change, negative = growth inhibition, actives largely listed as inhibitors; 420,000 compounds, 12% hits; further: on the % scale 0 is the no-effect control and ±100 the full control effect; nearly all actives have a fitted effect of over 55% in size
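Chicken DT40 Tdp1-/- cells stably complemented with human TDP1 were seeded at 400 cells/well in medium containing 20 nM camptothecin, exposed to pin-transferred compounds, and grown at 37 °C for at least 48 hr. Viability was read as ATP luminescence.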
* marks the source's active call; other numbers are inactive results; ? = inconclusive; nt = not tested or not shown; [ ] = remark or other dose. In the library only some 17% were active in any assay of this set; here they are far more common. The call rests on the fitted dose curve; in most records, active means well fitted curve in the direction sought with a large enough effect; inconclusive means small, poorly fitted or top-dose-only effect, or another doubt; inactive means no such curve, though single readings can be large; an effect the other way counts as inactive or inconclusive. Potency means the concentration at half of the fitted maximal effect.

SMILES	HepG2 tox	TGFb inhibitor	HT1080 IDH1KD tx	HT1080-NT tox	TDP1 cell noCPT	TDP1 cell CPT
C=C(C)[C@H]1Cc2c(ccc3c2O[C@@H]2COc4cc(OC)c(OC)cc4[C@@H]2C3=O)O1	nt	nt	nt	nt	0.237µM*	0.237µM*
CNC(=S)N1CCN(CCN=Cc2c(O)n(-c3ccc(C)cc3)c(=S)[nH]c2=O)CC1	-7.7%	-4.8%	26.9%	-3.9%	-6.6%	3.5%
N#Cc1ccc(CN2CC[C@@]3(CCCN(C(=O)Oc4ccccc4)C3)C2)cc1	nt	nt	nt	nt	?	-1.0%
O=[N+]([O-])CCO	2.9%	-2.9%	5.9%	19.4%	-14.8%	-13.0%
CCN1C[C@@]2(COC(=O)c3ccccc3N3C(=O)CC(C)C3=O)CC[C@H](OC)[C@]34C5C[C@@H]6[C@@H](OC)C[C@@](O)(C5[C@H]6OC)[C@@](O)(C13)[C@@H](OC)C24 (some centres not stated)	nt	nt	nt	nt	-0.4%	-6.3%
CCc1cc(=O)oc2cc(OCC(=O)N3C[C@H]4C[C@@H](C3)c3cccc(=O)n3C4)c(Cl)cc12	1.6%	0.7%	-1.6%	3.3%	-0.4%	11.8%
O=C(OCc1cc(=O)n2nc(C3CC3)sc2n1)c1ccc(NC(=O)c2ccccc2Cl)cc1	3.3%	12.2%	nt	nt	7.31µM*	?
CC(C)(C)C(=O)N1Cc2cc(-c3ccccc3)ccc2-n2nncc2C1	-17.8%	-3.8%	0.9%	-4.2%	?	16.4µM*
CC(C)c1ccc(OCC(=O)N2CCN(CCc3ccccn3)CC2)cc1	0.2%	5.3%	nt	nt	?	-28.4%
[2H]C([2H])([2H])[C@H](N)Cc1ccccc1	nt	nt	nt	nt	4.0%	3.1%
O=c1[nH]c2ccccc2n1C1CCN(C(c2nnnn2C2CCCC2)C2CC2)CC1 (configuration not stated)	-8.2%	-2.6%	11.8%	13.1%	?	?
COC(=O)C1=C(c2ccc(OCc3ccccc3)cc2)C[C@@H]2CC[C@H]1N2C(=O)NCc1ccc(C(C)(C)C)cc1	-30.1%	-6.7%	-27.2%	-16.1%	9.2µM*	11.6µM*
COC1C(O)C(C)OC(OC2C(Oc3cccc4c(O)c5c(=O)oc6ccc(C)c7c(=O)oc(c34)c5c67)OC(C)C(O)C2O)C1O (configuration not stated)	6.1%	2.9%	?	?	0.82µM*	0.82µM*
O=C(CCS(=O)(=O)c1ccccc1)Nc1nnc(-c2ccco2)o1	-4.3%	0.0%	-4.6%	1.0%	?	?
CC1CN1c1cc2c(c3c1ccn3C)C1CCC2C1 (configuration not stated)	-2.5%	-21.3%	5.3%	-0.4%	8.2µM*	7.31µM*
CC1N=C(c2ccccc2)c2cc(Br)ccc2NC1=O (configuration not stated)	-1.1%	0.8%	1.6%	3.5%	18.4µM*	?
Cc1ccc(-n2c(/C=C/c3ccccc3)nc3ccccc3c2=O)cc1Cl	-22.3%	?	nt	nt	23.1µM*	?
COC(=O)C1=C(c2cccc(OCc3ccccc3)c2)C[C@@H]2CC[C@H]1N2C(=O)NCc1cccc(C(F)(F)F)c1	15.2%	-2.4%	-7.0%	-4.0%	16.4µM*	20.6µM*
Cc1ccc(C(C)C)cc1OCC(=O)Nc1nnc(C2CC2)s1	-14.9%	31.3%	?	?	?	-4.9%
COc1ccc(C(=O)C2CCCN(Cc3ccc(C)s3)C2)c(OC)c1 (configuration not stated)	-3.2%	-23.2%	-16.6%	-23.1%	20.6µM*	?
COC(=O)C1=C(c2ccc(OCc3ccccc3)cc2)C[C@@H]2CC[C@H]1N2C(=O)NCc1cccc(OC)c1	-4.0%	?	-2.8%	12.8%	20.6µM*	18.4µM*
C[C@@H]1CN([C@H](C)CO)C(=O)c2c(c3ccccc3n2C)-c2ccccc2CO[C@H]1CN(C)C(=O)Cc1ccccc1	-26.1%	-9.2%	0.3%	-0.2%	13µM*	23.1µM*
C[C@@H](Cc1cccc(C(F)(F)F)c1)NCCCc1ccccc1	nt	nt	nt	nt	13.3µM*	13.3µM*
CCC1(C)CC(=O)NC(=O)C1	nt	nt	nt	nt	3.9%[21.1 µM]	-0.1%[21.1 µM]
Cc1nc2c(=O)n(C)c(=O)nc-2n(C)n1	0.631µM*	0.631µM*	1.3µM*	2.59µM*	0.517µM*	0.411µM*
SMILES	HepG2 tox	TGFb inhibitor	HT1080 IDH1KD tx	HT1080-NT tox	TDP1 cell noCPT	TDP1 cell CPT
CN1CCN(CCOC2c3ccccc3CSc3ccc(Cl)cc32)CC1 (configuration not stated)	-45.9%	?	?	16.4µM*	16.4µM*	?
C[C@H]1CCC/C=C/C2C[C@H](O)CC2[C@H](O)/C=C/C(=O)O1 (some centres not stated)	-27.0%	0.1µM*	0.0291µM*	0.0366µM*	0.184µM*	0.231µM*
CCCCCCCSc1cc(OC)c(CCN(C)C)cc1OC	-120.5%	?	-22.7%	-10.2%	?	?
CN(Cc1ccccc1)C(=O)c1ccc(NC(=O)C2CCN(C(=O)OC(C)(C)C)CC2)cc1	1.7%	-9.0%	-22.2%	-18.5%	14.6µM*	23.1µM*
C[C@]12CCC3=C4CCC(=O)C=C4CC[C@H]3C1CC[C@@H]2O (some centres not stated)	-7.3%	-31.3%	-12.5%	-19.6%	?	9.0%
COC(=O)C1=C(c2cccc(OCc3ccccc3)c2)C[C@@H]2CC[C@H]1N2C(=O)NCc1cccc(F)c1	-2.9%	?	-22.9%	?	?	?
Cc1ccc(Cn2cccc(C(=O)Nc3ccc4c(c3)OCCO4)c2=O)cc1	-21.5%	?	nt	nt	16.4µM*	20.6µM*
FC(F)(F)c1ccccc1N1CC1c1ccncc1 (configuration not stated)	-1.9%	-2.2%	-4.5%	-4.5%	-1.4%	-28.4%
O=C(Nc1ccc2c(c1)OCO2)c1cccn(Cc2cccc(F)c2)c1=O	3.2%	?	nt	nt	-17.6%	-13.3%
COc1ccc(-n2c(-c3ccccc3Br)nc3ccccc3c2=O)cc1	-17.6%	0.0%	-12.3%	?	20.6µM*	?
CC1(O)CCC2C3CCC4=CC(=O)CCC4=C3C=CC21C (configuration not stated)	-15.4%	19.2%	?	-2.7%	14.6µM*	9.2µM*
COc1cccc(NC(=O)N2CCc3nc(Nc4ccc(C(C)C)cc4)ncc3C2)c1	-20.8%	?	-10.1%	?	?	25.9µM*
CCc1ccc(NC(=O)c2cccn(Cc3cccc([N+](=O)[O-])c3)c2=O)cc1	-23.5%	-7.4%	nt	nt	20.6µM*	-19.2%
